Drawing on PubChem BioAssay (EPA / NIEHS), this text covers outcome and AC50 for twelve molecules.

Records with an inconclusive call do not appear. Active and inactive are the calls of the source. How the source made its calls: active means hit-call score of the fitted dose curve at least 0.9, where 1 is the maximum; inconclusive means response in the unintended direction; inactive means score below 0.9.

Assay [1] has as its target human Opioid Receptor Mu (Opiate Mu), OPRM1 (gene 4988) (UniProt P35372). The assay can be described thus: NVS_GPCR_hOpiate_mu: NovaScreen (NVS) G Protein-Coupled Receptor Assay for human Opioid Receptor Mu (Opiate Mu) (AID 2283290).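 Further: hits lower bound tracer signal versus DMSO meaning displacement of the ligand.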 In short, it runs like this: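 Here, radioligand binding to CHO-extracted receptor was measured after 2.5 h using filter-based scintillation detection. Initial single-concentration screening used 25 uM in duplicate with plate controls; confirmed actives went to concentration-response testing.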

Assay [2] deals with guinea pig Atrionatriuretic Peptide Receptor A (ANPA), gene 100135578. In words: NVS_GPCR_gANPA: NovaScreen (NVS) G Protein-Coupled Receptor Assay for guinea pig Atrionatriuretic Peptide Receptor A (ANPA) (AID 2283291). In short, it runs like this: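 Radioligand binding to guinea pig cerebellar membranes was measured after 1 h by filter-based scintillation counting. Chemicals were tested in duplicate at 25 uM, with hits run in concentration-response to a maximum of 50 uM. Binding loss was fitted against DMSO.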

Assay [3] deals with Muscarinic acetylcholine receptor M5 (Homo sapiens) (UniProt P08912). The assay can be described thus: NVS_GPCR_hM5: NovaScreen (NVS) G Protein-Coupled Receptor Assay for human Muscarinic, M5 Receptor (AID 2283275). In outline: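 Radioligand displacement on CHO-derived membrane preparations, 1 h, filter-based scintillation counting. Single-concentration duplicate screen at 25 uM; hits (e.g. 30% inhibition) retested in singleton concentration-response up to 50 uM. Loss of binding fitted versus DMSO.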
Muscarinic acetylcholine receptor M5 (Homo sapiens), sequence (P08912 whole entry, looked up): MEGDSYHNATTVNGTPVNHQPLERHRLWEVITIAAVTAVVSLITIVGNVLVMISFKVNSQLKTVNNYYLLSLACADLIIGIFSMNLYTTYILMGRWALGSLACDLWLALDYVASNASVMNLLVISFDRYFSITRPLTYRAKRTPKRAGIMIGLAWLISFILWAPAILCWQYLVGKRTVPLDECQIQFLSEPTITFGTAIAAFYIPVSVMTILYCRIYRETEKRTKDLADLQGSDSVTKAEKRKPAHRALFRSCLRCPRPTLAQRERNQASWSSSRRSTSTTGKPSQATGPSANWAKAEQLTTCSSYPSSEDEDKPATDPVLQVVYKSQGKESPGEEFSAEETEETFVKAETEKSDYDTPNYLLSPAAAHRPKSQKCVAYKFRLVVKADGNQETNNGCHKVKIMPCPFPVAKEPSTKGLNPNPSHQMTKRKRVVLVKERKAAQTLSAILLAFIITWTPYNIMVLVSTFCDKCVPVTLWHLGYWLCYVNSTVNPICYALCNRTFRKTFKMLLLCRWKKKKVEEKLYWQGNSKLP

The target of assay [4] is human Opioid Receptor Delta 1 (Opiate D1), OPRD1 (gene 4985) (UniProt P41143). The assay can be described thus: NVS_GPCR_hOpiate_D1: NovaScreen (NVS) G Protein-Coupled Receptor Assay for human Opioid Receptor Delta 1 (Opiate D1) (AID 2283280). In outline:
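Radioligand displacement on membranes from CHO cells expressing the receptor, read by filter scintillation counting 1 h after dosing. Duplicate single-point screen at 25 uM, then concentration series for actives; loss of signal versus DMSO.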

In assay [5] the target is human Orphanin, Opioid Related Nociceptin Receptor 1 (ORL1), OPRL1 (gene 4987) (UniProt P41146). The assay can be described thus: NVS_GPCR_hORL1: NovaScreen (NVS) G Protein-Coupled Receptor Assay for human Orphanin, Opioid Related Nociceptin Receptor 1 (ORL1) (AID 2283283). In outline: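 Filter-based radioligand displacement with receptor extracted from HEK293 cells, read 1 hour after dosing by scintillation counting. Duplicate single-point screen at 25 uM; qualifying chemicals then run in concentration-response to 50 uM, analysed relative to DMSO.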

Assay [6] relates to 5-hydroxytryptamine receptor 2C (pig). The assay can be described thus: NVS_GPCR_p5HT2C: NovaScreen (NVS) G Protein-Coupled Receptor Assay for pig Serotonin, 5-Hydroxytryptamine Receptor 2C (5HT2C) (AID 2283288). In short, it runs like this:
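Pig choroid plexus membranes; radioligand competitive binding, filter-based scintillation counting, read 1 h after dosing. Primary screen in duplicate at 25 uM; actives then run as concentration series; loss of signal versus DMSO baseline.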

Assay [7] concerns the target rat Adrenergic, Alpha 1, Non-selective Receptor (Adra1), Adra1a (gene 29412) (UniProt P43140). In words: NVS_GPCR_rAdra1_NonSelective: NovaScreen (NVS) G Protein-Coupled Receptor Assay for rat Adrenergic, Alpha 1, Non-selective Receptor (Adra1) (AID 2283289). In outline: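 Rat forebrain membranes; radioligand displacement read by filter-based scintillation counting 1 h after dosing. Primary screen in duplicate at 25 uM; hits (e.g. ≥30% inhibition) rerun as concentration–response to 50 uM max. Fitted versus DMSO.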

The target in assay [8] is guinea pig Serotonin, 5-Hydroxytryptamine Receptor 4 (5HT4), HTR4 (gene 100135548) (UniProt O70528). The assay can be described thus: NVS_GPCR_g5HT4: NovaScreen (NVS) G Protein-Coupled Receptor Assay for guinea pig Serotonin, 5-Hydroxytryptamine Receptor 4 (5HT4) (AID 2283294). In outline:
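Guinea pig striatal membranes; radioligand competitive displacement, filtration and scintillation counting after 1 h. Primary screen in duplicate at 25 uM; actives then tested in concentration series; loss of binding signal fitted relative to DMSO.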

In assay [9] the target is mouse Cholecystokinin, CCK2 Receptor (CCKB), Cckbr (gene 12426) (UniProt P56481). The assay can be described thus: NVS_GPCR_mCKKBCentral: NovaScreen (NVS) G Protein-Coupled Receptor Assay for mouse Cholecystokinin, CCK2 Receptor (CCKB) (AID 2283293). In short, it runs like this: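 Radioligand displacement binding on mouse forebrain membranes, 2 h exposure, filter-based scintillation counting. Primary screen in duplicate at 25 uM; actives (e.g. ≥30% inhibition) retested in concentration-response up to 50 uM; loss of binding signal relative to DMSO.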
mouse Cholecystokinin, CCK2 Receptor (CCKB), Cckbr (gene 12426), sequence (P56481 whole entry, looked up): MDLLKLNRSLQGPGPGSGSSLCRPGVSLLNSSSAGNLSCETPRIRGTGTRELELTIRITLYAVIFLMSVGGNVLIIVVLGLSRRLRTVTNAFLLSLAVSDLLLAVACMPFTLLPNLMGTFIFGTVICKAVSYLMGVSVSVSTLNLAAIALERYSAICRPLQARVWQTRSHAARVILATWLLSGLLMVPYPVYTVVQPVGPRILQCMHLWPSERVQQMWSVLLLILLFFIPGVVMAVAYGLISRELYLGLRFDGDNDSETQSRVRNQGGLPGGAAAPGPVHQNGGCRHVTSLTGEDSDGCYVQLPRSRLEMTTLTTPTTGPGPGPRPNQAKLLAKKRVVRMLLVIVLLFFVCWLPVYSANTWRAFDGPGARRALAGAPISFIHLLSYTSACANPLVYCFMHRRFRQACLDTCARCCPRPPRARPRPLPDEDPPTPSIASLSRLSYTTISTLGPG

Assay [10] deals with human Vasopressin 1A Receptor (V1A), AVPR1A (gene 552) (UniProt P37288). In words: NVS_GPCR_hV1A: NovaScreen (NVS) G Protein-Coupled Receptor Assay for human Vasopressin 1A Receptor (V1A) (AID 2283284). In short, it runs like this: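 Cell-free radioligand displacement on human platelet preparations, 1.5 h incubation, filter-based scintillation counting. Chemicals first tested in duplicate at 25 uM; actives then run in concentration-response up to 50 uM, loss of signal fitted against DMSO.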

The target of assay [11] is human Neurokinin, NK2 Receptor, TACR2 (gene 6865) (UniProt P21452). The assay can be described thus: NVS_GPCR_hNK2: NovaScreen (NVS) G Protein-Coupled Receptor Assay for human Neurokinin, NK2 Receptor (AID 2283278).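 Further: actives reduce bound radioligand signal relative to DMSO baseline.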 In outline:
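Test chemicals displace a radioligand from receptor prepared from CHO cells in a cell-free format, read after 4 hours by scintillation counting on filters. Screening starts at 25 uM in duplicate, and active chemicals then go to concentration series.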

For assay [12], the target named is mouse Cholecystokinin, CCK1 Receptor (CCKA), Cckar (gene 12425) (UniProt O08786). The assay can be described thus: NVS_GPCR_mCCKAPeripheral: NovaScreen (NVS) G Protein-Coupled Receptor Assay for mouse Cholecystokinin, CCK1 Receptor (CCKA) (AID 2283285). In outline: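 Radioligand competitive displacement on mouse pancreatic membranes, 2 h incubation; filter-based scintillation counting, loss of signal versus DMSO. Single-concentration screen at 25 uM in duplicate, actives retested in concentration-response up to 50 uM.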
mouse Cholecystokinin, CCK1 Receptor (CCKA), Cckar (gene 12425), sequence (O08786 whole entry, looked up): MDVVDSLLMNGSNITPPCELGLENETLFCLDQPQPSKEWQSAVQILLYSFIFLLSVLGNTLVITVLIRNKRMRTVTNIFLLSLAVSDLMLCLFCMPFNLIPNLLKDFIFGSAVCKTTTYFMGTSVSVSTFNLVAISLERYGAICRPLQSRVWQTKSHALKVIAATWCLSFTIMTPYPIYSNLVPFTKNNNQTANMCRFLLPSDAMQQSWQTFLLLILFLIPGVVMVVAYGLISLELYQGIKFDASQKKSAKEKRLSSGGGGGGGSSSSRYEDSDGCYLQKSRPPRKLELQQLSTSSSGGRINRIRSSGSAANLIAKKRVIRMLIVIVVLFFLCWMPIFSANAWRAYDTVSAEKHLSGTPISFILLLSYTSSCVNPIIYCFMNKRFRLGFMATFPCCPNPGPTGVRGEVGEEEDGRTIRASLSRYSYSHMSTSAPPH

The target of assay [13] is rat Serotonin, 5-Hydroxytryptamine Receptor 1 (5HT1), Non-Selective Binding, Htr1a (gene 24473) (UniProt P19327). In words: NVS_GPCR_r5HT1_NonSelective: NovaScreen (NVS) G Protein-Coupled Receptor Assay for rat Serotonin, 5-Hydroxytryptamine Receptor 1 (5HT1), Non-Selective Binding (AID 2283286). In outline:
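Rat cortical membranes, radioligand displacement, 1 h incubation, read by filter scintillation. Primary screen in duplicate at 25 uM. Hits (e.g. ≥30% inhibition) went to concentration-response up to 50 uM, fitted as loss of binding versus DMSO.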

In assay [14] the target is human Purinergic Receptor P2Y, P2RY1 (gene 5028) (UniProt P47900). The assay can be described thus: NVS_GPCR_hPY2: NovaScreen (NVS) G Protein-Coupled Receptor Assay for human Purinergic Receptor P2Y (AID 2283281). In outline:
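Cell-free radioligand binding using U937-derived protein, 1 h after dosing, filter-based scintillation counting. Screened in duplicate at 25 uM; actives rerun as concentration-response up to 50 uM; loss of signal versus DMSO.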

Assay [15] deals with human Neurotensin Receptor (NTS), NTSR1 (gene 4923) (UniProt P30989). The assay can be described thus: NVS_GPCR_hNTS: NovaScreen (NVS) G Protein-Coupled Receptor Assay for human Neurotensin Receptor (NTS) (AID 2283279). In short, it runs like this: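 Radioligand displacement on human NTSR1 protein from CHO cells, cell-free, 1 h, filter-based scintillation counting. Primary screen at 25 uM in duplicate; hits rerun in concentration-response up to 50 uM.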

For assay [16], the target named is human Thromboxane A2 Receptor (TXA2), TBXA2R (gene 6915) (UniProt P21731). In words: NVS_GPCR_hTXA2: NovaScreen (NVS) G Protein-Coupled Receptor Assay for human Thromboxane A2 Receptor (TXA2) (AID 2283282).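 Further: actives reduce bound radioligand signal relative to DMSO baseline.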 In outline: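 Filter scintillation counting of bound radioligand, human platelet protein, 1 h exposure. Single-concentration duplicates (25 uM) first, concentration-response follow-up for actives. Binding loss scored against DMSO baseline.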
human Thromboxane A2 Receptor (TXA2), TBXA2R (gene 6915), sequence (P21731 whole entry, looked up): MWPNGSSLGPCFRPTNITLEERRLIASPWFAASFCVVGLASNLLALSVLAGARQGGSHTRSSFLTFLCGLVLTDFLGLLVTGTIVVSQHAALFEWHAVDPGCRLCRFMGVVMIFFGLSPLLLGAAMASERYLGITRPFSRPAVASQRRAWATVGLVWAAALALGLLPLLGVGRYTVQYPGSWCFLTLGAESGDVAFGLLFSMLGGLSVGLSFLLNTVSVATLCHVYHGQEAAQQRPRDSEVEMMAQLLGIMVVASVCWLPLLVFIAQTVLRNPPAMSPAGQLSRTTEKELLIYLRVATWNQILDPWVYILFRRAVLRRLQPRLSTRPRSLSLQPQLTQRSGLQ

The target in assay [17] is Neuropeptide Y receptor type 2 (Homo sapiens) (UniProt P49146). In words: NVS_GPCR_hNPY2: NovaScreen (NVS) G Protein-Coupled Receptor Assay for human Neuropeptide Receptor Y2 (NPY2) (AID 2283277). In short, it runs like this:
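Radioligand binding on membranes extracted from SK-N-MC cells, cell-free, read 1 h after dosing by filter-based scintillation counting. Loss of signal vs DMSO. Primary screen in duplicate at 25 uM; actives followed up in concentration-response up to 50 uM.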

human Neurokinin, NK2 Receptor, TACR2 (gene 6865), sequence (P21452 whole entry, looked up): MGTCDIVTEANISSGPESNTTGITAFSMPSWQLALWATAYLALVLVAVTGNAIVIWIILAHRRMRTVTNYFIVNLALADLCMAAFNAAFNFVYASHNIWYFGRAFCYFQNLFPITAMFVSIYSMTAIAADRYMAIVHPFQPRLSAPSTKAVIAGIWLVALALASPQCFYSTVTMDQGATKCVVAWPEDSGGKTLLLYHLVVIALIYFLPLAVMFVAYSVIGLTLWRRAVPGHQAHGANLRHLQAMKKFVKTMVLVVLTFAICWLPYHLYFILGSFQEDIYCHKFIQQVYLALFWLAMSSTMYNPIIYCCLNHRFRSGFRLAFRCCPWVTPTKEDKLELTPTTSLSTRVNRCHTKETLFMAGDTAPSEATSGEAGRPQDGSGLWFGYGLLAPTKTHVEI
human Opioid Receptor Mu (Opiate Mu), OPRM1 (gene 4988), sequence (P35372 whole entry, looked up): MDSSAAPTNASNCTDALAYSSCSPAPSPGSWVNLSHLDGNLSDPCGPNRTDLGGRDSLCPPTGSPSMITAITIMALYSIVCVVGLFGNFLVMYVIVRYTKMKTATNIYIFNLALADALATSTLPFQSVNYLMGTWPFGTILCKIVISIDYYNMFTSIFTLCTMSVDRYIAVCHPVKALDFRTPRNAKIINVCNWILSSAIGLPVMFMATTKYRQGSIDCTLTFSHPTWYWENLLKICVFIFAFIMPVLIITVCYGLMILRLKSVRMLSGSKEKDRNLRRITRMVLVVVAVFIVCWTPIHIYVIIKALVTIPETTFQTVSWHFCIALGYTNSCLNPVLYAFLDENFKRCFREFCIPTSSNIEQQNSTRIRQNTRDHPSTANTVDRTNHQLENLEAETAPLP
guinea pig Serotonin, 5-Hydroxytryptamine Receptor 4 (5HT4), HTR4 (gene 100135548), sequence (O70528 whole entry, looked up): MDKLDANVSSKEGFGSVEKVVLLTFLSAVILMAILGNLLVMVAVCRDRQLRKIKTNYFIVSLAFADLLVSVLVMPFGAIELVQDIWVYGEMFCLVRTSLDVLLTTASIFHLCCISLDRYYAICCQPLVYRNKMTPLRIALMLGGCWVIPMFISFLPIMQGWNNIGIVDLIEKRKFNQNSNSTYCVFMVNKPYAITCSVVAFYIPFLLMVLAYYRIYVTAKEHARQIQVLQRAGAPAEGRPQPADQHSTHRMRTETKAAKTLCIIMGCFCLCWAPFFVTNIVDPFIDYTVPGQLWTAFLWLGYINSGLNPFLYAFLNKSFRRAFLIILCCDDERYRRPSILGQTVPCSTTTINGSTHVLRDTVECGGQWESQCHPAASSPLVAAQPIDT
rat Adrenergic, Alpha 1, Non-selective Receptor (Adra1), Adra1a (gene 29412), sequence (P43140 whole entry, looked up): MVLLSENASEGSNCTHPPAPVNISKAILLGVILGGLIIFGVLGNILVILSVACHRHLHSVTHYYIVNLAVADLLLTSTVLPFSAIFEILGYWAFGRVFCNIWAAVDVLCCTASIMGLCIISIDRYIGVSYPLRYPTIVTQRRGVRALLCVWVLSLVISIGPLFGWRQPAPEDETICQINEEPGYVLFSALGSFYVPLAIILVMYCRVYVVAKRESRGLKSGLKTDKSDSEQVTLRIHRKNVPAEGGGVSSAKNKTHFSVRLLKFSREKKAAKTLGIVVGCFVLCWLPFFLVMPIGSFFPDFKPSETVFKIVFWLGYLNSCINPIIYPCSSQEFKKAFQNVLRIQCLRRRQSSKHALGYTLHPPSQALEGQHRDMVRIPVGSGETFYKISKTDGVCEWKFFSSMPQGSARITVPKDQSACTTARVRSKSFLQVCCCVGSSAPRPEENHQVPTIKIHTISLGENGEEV
rat Serotonin, 5-Hydroxytryptamine Receptor 1 (5HT1), Non-Selective Binding, Htr1a (gene 24473), sequence (P19327 whole entry, looked up): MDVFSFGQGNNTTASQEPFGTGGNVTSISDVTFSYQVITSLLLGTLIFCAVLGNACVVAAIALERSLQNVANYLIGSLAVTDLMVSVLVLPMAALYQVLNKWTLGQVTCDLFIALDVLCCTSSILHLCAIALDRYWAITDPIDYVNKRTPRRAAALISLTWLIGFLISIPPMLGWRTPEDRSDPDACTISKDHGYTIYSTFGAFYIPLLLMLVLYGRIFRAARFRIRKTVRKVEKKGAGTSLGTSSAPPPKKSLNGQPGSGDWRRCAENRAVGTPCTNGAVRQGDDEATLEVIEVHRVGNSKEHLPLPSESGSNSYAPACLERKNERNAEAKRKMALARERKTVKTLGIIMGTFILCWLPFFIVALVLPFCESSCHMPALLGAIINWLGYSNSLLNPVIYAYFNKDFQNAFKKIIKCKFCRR
human Opioid Receptor Delta 1 (Opiate D1), OPRD1 (gene 4985), sequence (P41143 whole entry, looked up): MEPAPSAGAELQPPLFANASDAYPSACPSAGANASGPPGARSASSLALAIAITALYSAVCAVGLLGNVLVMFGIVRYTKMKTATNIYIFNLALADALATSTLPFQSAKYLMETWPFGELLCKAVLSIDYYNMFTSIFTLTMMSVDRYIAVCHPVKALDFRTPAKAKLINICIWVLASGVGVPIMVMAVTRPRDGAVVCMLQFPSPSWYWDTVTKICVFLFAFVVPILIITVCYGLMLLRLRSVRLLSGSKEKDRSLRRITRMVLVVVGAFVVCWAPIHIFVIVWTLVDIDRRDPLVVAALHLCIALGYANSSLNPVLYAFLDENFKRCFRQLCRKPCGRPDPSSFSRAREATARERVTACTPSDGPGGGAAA
human Purinergic Receptor P2Y, P2RY1 (gene 5028), sequence (P47900 whole entry, looked up): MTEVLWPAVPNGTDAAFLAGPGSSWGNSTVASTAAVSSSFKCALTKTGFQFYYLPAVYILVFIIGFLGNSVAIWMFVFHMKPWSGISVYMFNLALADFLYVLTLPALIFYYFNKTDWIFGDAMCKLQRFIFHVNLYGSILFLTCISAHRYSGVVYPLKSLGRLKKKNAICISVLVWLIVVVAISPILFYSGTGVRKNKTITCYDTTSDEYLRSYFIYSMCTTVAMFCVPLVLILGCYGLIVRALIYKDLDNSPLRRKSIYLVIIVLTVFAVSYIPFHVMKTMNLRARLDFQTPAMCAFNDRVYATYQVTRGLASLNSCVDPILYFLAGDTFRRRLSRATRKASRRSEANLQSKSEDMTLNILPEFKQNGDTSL

Take `NS(=O)(=O)C(F)(F)C(F)(F)C(F)(F)C(F)(F)C(F)(F)C(F)(F)C(F)(F)C(F)(F)F`: the outcome in assay [1] and in assay [2] was inactive.
A word on the AC50: it is the concentration at which the activity in the assay is half-maximal. `Oc1ccc(C(c2ccc(O)cc2)(C(F)(F)F)C(F)(F)F)cc1`: the AC50 in [3] was 18.4 µM (active); in assay [4], 11.4 µM (active); in [5], 25 µM (active); in [6], 1.39 µM (active); in assay [7], 38.1 µM (active); in assay [1], 4.93 µM (active). Also, the AC50 in assay [8] was 11.7 µM (active).
Take `COc1ccc(O)c(C(C)(C)C)c1`: the AC50 was 13.2 µM (active) in assay [6] and 18.8 µM (active) in assay [8]. Moreover, the call in assay [7] and in [9] was inactive.
On to `N#Cc1ccc(N(CC(N)=O)CC(F)(F)F)cc1C(F)(F)F`, for which the outcome in assay [10] was inactive.
Turning to `Oc1ccc(Cl)cc1Cl`, in assay [6], the result was inactive.
For the molecule `CCC(C)(c1ccc(O)cc1)c1ccc(O)cc1`, the molecule was called inactive in assay [11]. For the same molecule, the AC50 in assay [4] was 13.2 µM (active); in [6], 16.9 µM (active); in assay [1] it was 9.36 µM (active); in [8], 16.5 µM (active).
On to `CC(C)(c1ccccc1)c1ccc(O)cc1`, for which the molecule was classed as inactive in assay [3]. Also, the AC50 in assay [11] is 25 µM (active); in assay [12] it was 18.2 µM (active); in [6], 17.9 µM (active); in assay [1], 11.8 µM (active); in assay [9], 18.5 µM (active); in assay [8], 23.7 µM (active).
In the case of `Cc1ccccc1[N+](=O)[O-]`, in [13], the outcome was inactive.
`CCOP(=S)(OCC)SCSC(C)(C)C`: the call in assay [14] and in assay [6] was inactive.
`Cc1cc2c3c(c1)C(c1ccccc1)=N[C@@H](NC(=O)c1ccncc1)C(=O)N3CC2`: the call in [11], in [15] and in assay [16] was inactive. Further, the concentration at half-maximal activity (AC50) in assay [12] is 19.9 µM (active); in assay [13], 6.17 µM (active).
`O=C(O)C(F)(F)C(F)(F)C(F)(F)C(F)(F)C(F)(F)C(F)(F)C(F)(F)C(F)(F)F`: the half-maximal activity concentration (AC50) in [16] is 6.2 µM (active).
Consider `O=S(=O)(O)C(F)(F)C(F)(F)C(F)(F)C(F)(F)C(F)(F)C(F)(F)F`, for which the call in [17] and in assay [2] was inactive. The AC50 in assay [16] was 14.5 µM (active).
